High-throughput results (PubChem BioAssay)
B2AR arrestin ag: ADRB2 beta-arrestin recruitment | P07550 | HTLA Tango cells, beta-arrestin recruitment, luciferase luminescence, 18 h | Potency, µM (top dose mostly 46.1 µM), usual class: activators | 44,000 tested, under 10 active;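 note: potency is the fitted concentration of half-maximal effect; 0% = DMSO and full agonism = EC100 isoproterenol or metaproterenol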
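Tango cells (recombinant beta2-AR, beta-arrestin, tTA-driven luciferase), 1500/well in DMEM 1% FBS, treated 18 h at 37 °C with compounds up to 46 µM; luciferin mix added, luminescence read after 15 min; %activity curves fitted and curve-classed.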
PTAP-TSG101 blk: inhibitors of HIV-1 PTAP binding to human TSG101, validation; 44,000 tested, under 10 active; Fluorescence polarization, FITC-PTAP peptide/Tsg101, 20 min; Potency, µM (titrated, usually from 115 µM), hits mostly inhibitors; Q99816; AID 1347069; note: potency is the fitted concentration of half-maximal effect; 0% is about no effect
Target sequence (Q99816 whole entry, looked up): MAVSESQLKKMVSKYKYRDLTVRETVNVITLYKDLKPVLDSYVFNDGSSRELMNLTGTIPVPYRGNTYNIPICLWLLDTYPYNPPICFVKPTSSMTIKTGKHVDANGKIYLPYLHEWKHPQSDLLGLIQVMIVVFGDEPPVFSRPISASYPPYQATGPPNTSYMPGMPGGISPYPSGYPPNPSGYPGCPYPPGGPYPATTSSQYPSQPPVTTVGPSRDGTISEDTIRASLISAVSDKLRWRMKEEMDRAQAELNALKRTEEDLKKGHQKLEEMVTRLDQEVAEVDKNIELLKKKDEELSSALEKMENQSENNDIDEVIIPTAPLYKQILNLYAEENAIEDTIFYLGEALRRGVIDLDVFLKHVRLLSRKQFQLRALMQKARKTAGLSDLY
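Steps: Tsg101 binding domain (10 uM final) in HEPES pH 7.5/NaCl/Tween 20/EDTA/TCEP; add compound; add FITC-PTAP peptide (50 nM final); incubate 20 min r.t.; read polarization.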
HTT-AS promoter: HTT-AS promoter activation | 48,000 compounds, 0.24% hits | AID 1508624 | HEK293 HTT-AS promoter firefly luciferase reporter, 24 h; response scale: percent change from vehicle, -100% = no light | Potency, µM (titrated, usually from 57.5 µM), for inactives: at the top dose activity change, positive = activation, actives largely listed as activators; note: potency is the fitted concentration of half-maximal effect; nearly all actives have a fitted effect of over 55% in size
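HEK293 cells carrying firefly luciferase reporters were seeded at 2,500 per well in Opti-MEM and cultured for 24 h. They were then treated with compounds at up to 57.5 uM final for 24 h at 37 degrees C before Dual-Glo luminescence readout.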
GALK inhibitor: GALK (human) enzyme inhibition; P51570; recombinant GALK, Kinase-Glo ATP luminescence, 1 h; Potency, µM (top dose mostly 57.5 µM), for inactives: top-dose activity, negative = inhibition, actives largely listed as inhibitors; 44,000 tested, under 10 active;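 note: plate controls were full GALK reaction for no effect and reaction lacking GALK for full effect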
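Luminescent ATP-depletion readout (Kinase-Glo Plus, 10 min) after 1 h RT reaction of 5 nM GALK, 35 uM ATP, 100 uM galactose, pH 8.0 HEPES buffer. Decreased kinase activity scored as inhibition.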
DRV1 agonist: activates human resolvin D1 receptor GPR32 | CHO-K1 GPR32 beta-arrestin PathHunter luminescence, 90 min; zero percent set by DMSO-only wells | O75388 | activation, % at 76.9 µM | 48,000 compounds, 2.5% hits;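 active = activation of at least 60% and not above a set upper limit, about 1 call in 100 departs from these limits; inconclusive = activation of 40% to 60%, or above that upper limit; inactive = activation under 40%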; note: 0% is about no effect
Target sequence (O75388 whole entry, looked up): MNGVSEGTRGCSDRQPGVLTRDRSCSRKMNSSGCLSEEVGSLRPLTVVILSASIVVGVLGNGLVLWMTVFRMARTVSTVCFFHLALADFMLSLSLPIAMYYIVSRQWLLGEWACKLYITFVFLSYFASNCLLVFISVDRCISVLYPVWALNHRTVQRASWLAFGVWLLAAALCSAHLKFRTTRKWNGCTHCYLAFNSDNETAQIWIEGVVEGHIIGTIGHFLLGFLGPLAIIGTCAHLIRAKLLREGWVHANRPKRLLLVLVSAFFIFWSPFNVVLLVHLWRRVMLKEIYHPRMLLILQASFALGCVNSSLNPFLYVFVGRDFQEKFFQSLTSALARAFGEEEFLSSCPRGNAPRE
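PathHunter enzyme-fragment complementation, CHO-K1 GPR32 stable line; 2,500 cells/well, overnight attach; cpd 90 min 37 °C 5% CO2; detection reagent 1 h RT; chemiluminescence. DMSO = EC0.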
HTT prom inh: inhibits huntingtin promoter activity; HEK293 HTT promoter firefly luciferase reporter, 24 h; Potency, µM (highest dose often 57.5 µM), inactives show top-dose activity change, negative = inhibition, usual class: inhibitors; 48,000 compounds, 0.93% hits; AID 1508623; note: potency is the fitted concentration of half-maximal effect; nearly all actives have a fitted effect of over 50% in size
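HEK293 luciferase promoter-reporter cells (2,500/well) plated 24 h, then compounds added at up to 57.5 uM final for 24 h at 37 °C. Firefly luminescence by Dual-Glo, normalized to vehicle (0%) and zero RLU (-100%).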
Starred values were filed as active, the others as inactive; ! = not active in a repeat; [ ] = remark or other dose. Shown are actives, neighbours in structure and some others; about 3.6% of the full set was active somewhere. Unless noted, calls come from the whole dose curve; as a rule, active = well fitted curve in the direction sought with a large enough effect; inconclusive = small, poorly fitted or top-dose-only effect, or another doubt; inactive = no such curve, though single readings can be large; an effect the other way counts as inactive or inconclusive.

How did CCOc1ccc(Cc2cc([C@@H]3O[C@H](CO)[C@@H](O)[C@H](O)[C@@H]3O)ccc2Cl)cc1 do in these assays?
HTT-AS promoter: -3.9%; HTT prom inh: -2.7%

What do the screens show for `Cc1ccc(CN2CCCn3nc(C(=O)NCc4ccc(OC(C)C)cc4)cc3C2=O)cc1`?
B2AR arrestin ag: inactive; PTAP-TSG101 blk: inactive; HTT-AS promoter: -23.0%; GALK inhibitor: -0.4%; DRV1 agonist: 24.9; HTT prom inh: 17.8µM*

Results for O=c1onc2n1-c1cc(Br)ccc1OC2 ?
DRV1 agonist: 64.5*

What do the screens show for `O=C(Nc1nnc(S(=O)(=O)N2CCCc3ccccc32)s1)c1cccc(Cl)c1`?
B2AR arrestin ag: inactive; PTAP-TSG101 blk: inactive; HTT-AS promoter: -91.3%; GALK inhibitor: 2.9%; DRV1 agonist: 73.8*; HTT prom inh: inconclusive

How did COc1cccc(CN2CCc3nc(N4CCN(c5ncccn5)CC4)ncc3C2)c1 do in these assays?
B2AR arrestin ag: inactive; PTAP-TSG101 blk: inactive; HTT-AS promoter: -53.4%; GALK inhibitor: 3.9%; DRV1 agonist: -14.8; HTT prom inh: 25.1µM*

Results for COc1ccc(OC)c(CNS(=O)(=O)c2ccc3[nH]c4c(c3c2)CCCCC4)c1 ?
B2AR arrestin ag: inactive; PTAP-TSG101 blk: inactive; HTT-AS promoter: -48.7%; GALK inhibitor: -3.9%; DRV1 agonist: 96.0*; HTT prom inh: inconclusive

How did CCCC(=O)OCOC(=O)C1=C(C)NC(C)=C(C(=O)OC)C1c1cccc(Cl)c1Cl (stereo not given) do in these assays?
HTT-AS promoter: -5.8%; DRV1 agonist: 34.9; HTT prom inh: -4.9%

Results for O=C(Nc1cccc(Br)c1)Nc1nc2c(s1)CCCCCC2 ?
B2AR arrestin ag: inactive; PTAP-TSG101 blk: inactive; HTT-AS promoter: -1.7%; GALK inhibitor: 0.6%; DRV1 agonist: 112.8*; HTT prom inh: -13.4%

What do the screens show for `COc1ccc(CC2=NN3C([C@@H](CCc4ccccc4)[C@@H](C)O)=NC(C)C3C(=O)N2)cc1OC` (stereo not given in full)?
HTT-AS promoter: 7.69µM*; HTT prom inh: 45.1%

How did Cc1cc(C)c2c(N)c(C(=O)Nc3ccccc3C(F)(F)F)sc2n1 do in these assays?
B2AR arrestin ag: inactive; PTAP-TSG101 blk: inactive; HTT-AS promoter: inconclusive; GALK inhibitor: -1.0%; DRV1 agonist: 89.4*; HTT prom inh: 18.2%

Results for COc1ccc(Cn2c(C(=O)O)c(CNCc3ccc(C)o3)c3ccc(OC)cc32)cc1 ?
B2AR arrestin ag: inactive; PTAP-TSG101 blk: inactive; HTT-AS promoter: -22.2%; GALK inhibitor: 0.8%; DRV1 agonist: 74.6*; HTT prom inh: -20.0%

How did CCc1cc(C(C)=NOCc2ccc(C3CCCCC3)c(C(F)(F)F)c2)ccc1CN1CC(C(=O)O)C1 do in these assays?
HTT-AS promoter: -13.3%; HTT prom inh: -11.3%

Results for Oc1c(C(c2ccc(Cl)cc2Cl)N2CCN(Cc3ccccc3)CC2)sc2nc(-c3ccco3)nn12 (stereo not given) ?
B2AR arrestin ag: inactive; PTAP-TSG101 blk: inactive; HTT-AS promoter: 10.0%; GALK inhibitor: -4.3%; DRV1 agonist: -7.8; HTT prom inh: 12.4%

How did COc1ccc(Cn2c(CO)cnc2SCc2ccccc2C)cc1 do in these assays?
B2AR arrestin ag: inactive; PTAP-TSG101 blk: inactive; HTT-AS promoter: inconclusive; GALK inhibitor: -1.8%; DRV1 agonist: -12.5; HTT prom inh: 61.1%

How did CCOC(=O)N1CCC(n2c(=O)[nH]c3cc(Cl)ccc32)CC1 do in these assays?
HTT-AS promoter: -77.1%; DRV1 agonist: 72.2*; HTT prom inh: inconclusive

How did CN(C)c1ccc(C(=O)NCCCCCCC(=O)NO)cc1 do in these assays?
HTT-AS promoter: inconclusive; HTT prom inh: 233.8%

How did CCOC(=O)C1CCCN(C(=O)Cn2c(=O)cc(C)c3c(C)nn(C)c32)C1 (stereo not given) do in these assays?
B2AR arrestin ag: inactive; PTAP-TSG101 blk: inactive; HTT-AS promoter: -24.8%; GALK inhibitor: -2.1%; DRV1 agonist: 81.0*; HTT prom inh: inconclusive

Results for CC(C=CC(=O)NO)=C[C@@H](C)C(=O)c1ccc(N(C)C)cc1 ?
HTT-AS promoter: -30.5%; HTT prom inh: 25.2%

How did O=c1cc(N2CCOCC2)oc2c(-c3cccc4c3sc3ccccc34)cccc12 do in these assays?
HTT-AS promoter: -15.0%; HTT prom inh: -10.7%

What do the screens show for `CCOCc1cc(CN2CCN(c3ccccc3OC)CC2)c(O)c2ncccc12`?
B2AR arrestin ag: inconclusive; PTAP-TSG101 blk: inactive; HTT-AS promoter: -35.9%; GALK inhibitor: -0.8%; DRV1 agonist: -22.7; HTT prom inh: 11.2µM*

Results for CN(C)CCCN1c2ccccc2Sc2ccc(Cl)cc21 ?
HTT-AS promoter: -34.9%; DRV1 agonist: 63.0*!; HTT prom inh: inconclusive

How did Cc1ccc(NS(=O)(=O)c2ccc3[nH]c4c(c3c2)CCCC4)cc1N(C)C do in these assays?
B2AR arrestin ag: inactive; PTAP-TSG101 blk: inactive; HTT-AS promoter: -38.5%; GALK inhibitor: 1.7%; DRV1 agonist: 91.7*; HTT prom inh: inconclusive

What do the screens show for `CCS(=O)(=O)c1ncc(N(Cc2ccccc2)Cc2ccco2)c(C(=O)Nc2cccc(Cl)c2C)n1`?
B2AR arrestin ag: inactive; PTAP-TSG101 blk: inactive; HTT-AS promoter: -24.0%; GALK inhibitor: 0.0%; DRV1 agonist: -13.8; HTT prom inh: inconclusive

Results for COc1ccc2c(CNC3CCC(C)CC3)c(C(=O)O)n(Cc3ccc(F)cc3)c2c1 (stereo not given) ?
B2AR arrestin ag: inactive; PTAP-TSG101 blk: inactive; HTT-AS promoter: -23.2%; GALK inhibitor: -1.6%; DRV1 agonist: 91.1*; HTT prom inh: -18.5%

Results for O=c1[nH]c2ccc(NCc3ccc(-c4ccccc4)o3)cc2[nH]1 ?
B2AR arrestin ag: inactive; PTAP-TSG101 blk: inactive; HTT-AS promoter: -32.2%; GALK inhibitor: 4.5%; DRV1 agonist: 29.5; HTT prom inh: inconclusive

What do the screens show for `COc1ccccc1-c1cccc(-c2c(O)c3cc(C#N)c(Cl)cc3[nH]c2=O)c1`?
HTT-AS promoter: -32.2%[116 µM]; HTT prom inh: -15.2%[116 µM]
